# Source: the supplement of paper PMC8728848
# Only a selection was taken, and the strongest signals are over-represented in it overall.
# Assays:
# Assay in all cases: glycan array binding signal (z-score within array); higher = stronger binding
# Details in all cases: glycan notation: IUPAC condensed, linker removed
# [1] = biological target: Fuc(a1-2)Gal(b1-3)GalNAc(b1-3)Gal
# Outline: (§1)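 The binding signal is a Z-score computed within each array. Data were drawn from 3228 arrays in the Consortium for Functional Glycomics database, restricted to those with a known protein sequence. Scores were averaged over arrays of the same protein sequence at different concentrations or buffers, and over linkers, and negative values can be taken as non-binding.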
# [2] = biological target: Fuc(a1-2)Gal(b1-3)GlcNAc(b1-3)Gal(b1-4)Glc
# Outline: as §1
# [3] = biological target: Fuc(a1-2)Gal(b1-4)[Fuc(a1-3)]GlcNAc(b1-3)[Neu5Ac(a2-6)Gal(b1-4)GlcNAc(b1-6)]Gal(b1-4)Glc
# Outline: as §1
# [4] = biological target: Fuc(a1-2)[Gal(a1-3)]Gal(b1-4)GlcNAc(b1-2)Man
# Outline: as §1
# [5] = biological target: Fuc(a1-2)[GalNAc(a1-3)]Gal(b1-3)GalNAc(b1-3)Gal(a1-4)Gal(b1-4)Glc
# Outline: as §1
# [6] = biological target: Fuc(a1-2)[GalNAc(a1-3)]Gal(b1-3)GlcNAc(b1-2)Man(a1-3)[Fuc(a1-2)[GalNAc(a1-3)]Gal(b1-3)GlcNAc(b1-2)Man(a1-6)]Man(b1-4)GlcNAc(b1-4)GlcNAc
# Outline: as §1
# [7] = biological target: Fuc(a1-3)[Gal(b1-4)]GlcNAc(b1-2)Man(a1-3)[Fuc(a1-3)[Gal(b1-4)]GlcNAc(b1-2)Man(a1-6)]Man(b1-4)GlcNAc(b1-4)GlcNAc
# Outline: as §1
# [8] = biological target: Gal(a1-3)Gal(b1-3)GlcNAc(b1-3)GalNAc
# Outline: as §1
# [9] = biological target: Gal(a1-3)Gal(b1-3)[Fuc(a1-4)]GlcNAc(b1-2)Man(a1-3)[Gal(a1-3)Gal(b1-3)[Fuc(a1-4)]GlcNAc(b1-2)Man(a1-6)]Man(b1-4)GlcNAc(b1-4)GlcNAc
# Outline: as §1
# Gal(a1-3)GalNAc = biological target: Gal(a1-3)GalNAc
# Outline: as §1
# Gal(a1-4)Gal(b1-4)GlcNAc = biological target: Gal(a1-4)Gal(b1-4)GlcNAc
# Outline: as §1
# [10] = biological target: Gal(a1-4)Gal(b1-4)GlcNAc(b1-2)Man(a1-3)[Gal(a1-4)Gal(b1-4)GlcNAc(b1-2)Man(a1-6)]Man(b1-4)GlcNAc(b1-4)GlcNAc
# Outline: as §1
# [11] = biological target: Gal(a1-4)Gal(b1-4)GlcNAc(b1-3)Gal(b1-4)Glc
# Outline: as §1
# Gal(b1-2)Gal = biological target: Gal(b1-2)Gal
# Outline: as §1
# [12] = biological target: Gal(b1-3)GlcNAc(b1-3)Gal(b1-4)Glc
# Outline: as §1
# [13] = biological target: Gal(b1-3)[Fuc(a1-4)]GlcNAc(b1-2)Man(a1-3)[Gal(b1-3)[Fuc(a1-4)]GlcNAc(b1-2)Man(a1-6)]Man(b1-4)GlcNAc(b1-4)[Fuc(a1-6)]GlcNAc
# Outline: as §1
# Gal(b1-4)Glc = biological target: Gal(b1-4)Glc
# Outline: as §1
# [14] = biological target: Gal(b1-4)GlcNAc(b1-2)[Gal(b1-4)GlcNAc(b1-4)]Man(a1-3)[Gal(b1-4)GlcNAc(b1-2)Man(a1-6)]Man(b1-4)GlcNAc(b1-4)GlcNAc
# Outline: as §1
# [15] = biological target: Gal(b1-4)GlcNAc(b1-3)Gal(b1-4)Glc
# Outline: as §1
# [16] = biological target: Gal(b1-4)GlcNAc(b1-3)Gal(b1-4)GlcNAc(b1-3)Gal(b1-4)GlcNAc(b1-2)Man(a1-3)[Gal(b1-4)GlcNAc(b1-3)Gal(b1-4)GlcNAc(b1-3)Gal(b1-4)GlcNAc(b1-2)Man(a1-6)]Man(b1-4)GlcNAc(b1-4)[Fuc(a1-6)]GlcNAc
# Outline: as §1
# [17] = biological target: Gal(b1-4)GlcNAc(b1-3)GalNAc
# Outline: as §1
# [18] = biological target: Gal(b1-4)GlcNAc(b1-6)Gal(b1-4)GlcNAc
# Outline: as §1
# Gal(b1-6)Gal = biological target: Gal(b1-6)Gal
# Outline: as §1
# Gal4S(b1-4)GlcNAc = biological target: Gal4S(b1-4)GlcNAc
# Outline: as §1
# GalNAc(b1-3)GalNAc = biological target: GalNAc(b1-3)GalNAc
# Outline: as §1
# GlcA(b1-3)GlcNAc = biological target: GlcA(b1-3)GlcNAc
# Outline: as §1
# [19] = biological target: GlcNAc(a1-4)Gal(b1-4)GlcNAc(b1-3)Gal(b1-4)[Fuc(a1-3)]GlcNAc(b1-3)Gal(b1-4)[Fuc(a1-3)]GlcNAc
# Outline: as §1
# [20] = biological target: GlcNAc(b1-3)Gal(b1-4)GlcNAc(b1-3)Gal(b1-4)GlcNAc(b1-2)Man(a1-3)[GlcNAc(b1-3)Gal(b1-4)GlcNAc(b1-3)Gal(b1-4)GlcNAc(b1-2)Man(a1-6)]Man(b1-4)GlcNAc(b1-4)GlcNAc
# Outline: as §1
# [21] = biological target: GlcNAc(b1-3)Gal(b1-4)GlcNAc(b1-3)Gal(b1-4)GlcNAc(b1-3)Gal(b1-4)GlcNAc(b1-3)Gal(b1-4)GlcNAc(b1-2)[GlcNAc(b1-3)Gal(b1-4)GlcNAc(b1-3)Gal(b1-4)GlcNAc(b1-3)Gal(b1-4)GlcNAc(b1-3)Gal(b1-4)GlcNAc(b1-6)]Man(a1-6)[GlcNAc(b1-3)Gal(b1-4)GlcNAc(b1-3)Gal(b1-4)GlcNAc(b1-3)Gal(b1-4)GlcNAc(b1-3)Gal(b1-4)GlcNAc(b1-2)Man(a1-3)]Man(b1-4)GlcNAc(b1-4)[Fuc(a1-6)]GlcNAc
# Outline: as §1
# [22] = biological target: GlcNAc(b1-3)[GlcNAc(b1-6)]Gal(b1-4)GlcNAc
# Outline: as §1
# [23] = biological target: GlcNAc(b1-4)GlcNAc(b1-4)GlcNAc
# Outline: as §1
# [24] = biological target: GlcNAc(b1-6)Gal(b1-4)GlcNAc
# Outline: as §1
# Kdn(a2-3)Gal(b1-4)Glc = biological target: Kdn(a2-3)Gal(b1-4)Glc
# Outline: as §1
# [25] = biological target: Man(a1-2)Man(a1-3)[Man(a1-2)Man(a1-6)]Man
# Outline: as §1
# MurNAc(b1-4)GlcNAc = biological target: MurNAc(b1-4)GlcNAc
# Outline: as §1
# Neu5Ac(a2-3)Gal = biological target: Neu5Ac(a2-3)Gal
# Outline: as §1
# [26] = biological target: Neu5Ac(a2-3)Gal(b1-3)GlcNAc(b1-4)Gal(b1-4)Glc
# Outline: as §1
# [27] = biological target: Neu5Ac(a2-3)Gal(b1-3)[Fuc(a1-4)]GlcNAc(b1-3)Gal(b1-4)[Fuc(a1-3)]GlcNAc
# Outline: as §1
# [28] = biological target: Neu5Ac(a2-3)Gal(b1-3)[Neu5Ac(a2-6)]GlcNAc(b1-3)[Fuc(a1-3)[Gal(b1-4)]GlcNAc(b1-6)]Gal(b1-4)Glc
# Outline: as §1
# [29] = biological target: Neu5Ac(a2-3)Gal(b1-3)]Neu5Ac(a2-3)Gal(b1-4)]GlcNAc
# Outline: as §1
# [30] = biological target: Neu5Ac(a2-3)Gal(b1-4)GlcNAc(b1-3)Gal(b1-4)GlcNAc(b1-6)[Gal(b1-3)]GalNAc
# Outline: as §1
# [31] = biological target: Neu5Ac(a2-3)Gal(b1-4)[Fuc(a1-3)]GlcNAc(b1-2)Man
# Outline: as §1
# [32] = biological target: Neu5Ac(a2-3)Gal(b1-4)[Fuc(a1-3)]GlcNAc(b1-3)Gal(b1-4)[Fuc(a1-3)]GlcNAc(b1-3)Gal(b1-4)[Fuc(a1-3)]GlcNAc
# Outline: as §1
# [33] = biological target: Neu5Ac(a2-3)Gal(b1-4)[Fuc(a1-3)]GlcNAc(b1-6)[Neu5Ac(a2-3)Gal(b1-3)]GalNAc
# Outline: as §1
# [34] = biological target: Neu5Ac(a2-6)Gal(b1-4)GlcNAc(b1-2)Man
# Outline: as §1
# [35] = biological target: Neu5Ac(a2-6)Gal(b1-4)GlcNAc(b1-3)Gal(b1-4)GlcNAc
# Outline: as §1
# [36] = biological target: Neu5Ac(a2-6)Gal(b1-4)GlcNAc(b1-3)Gal(b1-4)GlcNAc(b1-3)[Neu5Ac(a2-6)Gal(b1-4)GlcNAc(b1-3)Gal(b1-4)GlcNAc(b1-6)]GalNAc
# Outline: as §1
# [37] = biological target: Neu5Ac(a2-6)Gal(b1-4)GlcNAc(b1-3)Gal(b1-4)GlcNAc(b1-6)[Gal(b1-3)]GalNAc
# Outline: as §1
# [38] = biological target: Neu5Ac9Ac(a2-6)Gal(b1-4)GlcNAc
# Outline: as §1
# [39] = biological target: Neu5Gc(a2-8)Neu5Gc(a2-3)Gal(b1-4)GlcNAc(b1-3)Gal(b1-4)GlcNAc
# Outline: as §1
binder,measurement,setting,value
F17-L (Escherichia coli) (protein) GPDDYVPSQIAVNTSTLPGVVIGPADAHTYPRVIGELAGTSNQYVFNGGAIALMRGKFTPALPKIGSITYTFHQGNSRDSSDFDIYDIGVSGLGIIIGMAGYWPATPLVPINSSGIYIDPVGANTNPNTYNGATASFGARLFVAFVATGRLPNGYITIPTRQLGTILLEAKRTSLNNKGLTAPVMLNGGRIQVQSQTHHHHHH,glycan array binding signal (z-score),[1],-0.136
same,glycan array binding signal (z-score),[2],1.54
same,glycan array binding signal (z-score),[3],-0.136
same,glycan array binding signal (z-score),[4],0.196
same,glycan array binding signal (z-score),[5],0.104
same,glycan array binding signal (z-score),[6],-0.078
same,glycan array binding signal (z-score),[7],-0.072
same,glycan array binding signal (z-score),[8],-0.023
same,glycan array binding signal (z-score),[9],0.699
same,glycan array binding signal (z-score),Gal(a1-3)GalNAc,-0.118
same,glycan array binding signal (z-score),Gal(a1-4)Gal(b1-4)GlcNAc,1.8
same,glycan array binding signal (z-score),[10],22.9
same,glycan array binding signal (z-score),[11],2.92
same,glycan array binding signal (z-score),Gal(b1-2)Gal,-0.01
same,glycan array binding signal (z-score),[12],1.3
same,glycan array binding signal (z-score),[13],0.915
same,glycan array binding signal (z-score),Gal(b1-4)Glc,-0.096
same,glycan array binding signal (z-score),[14],-0.169
same,glycan array binding signal (z-score),[15],1.67
same,glycan array binding signal (z-score),[16],0.05
same,glycan array binding signal (z-score),[17],-0.12
same,glycan array binding signal (z-score),[18],-0.156
same,glycan array binding signal (z-score),Gal(b1-6)Gal,-0.146
same,glycan array binding signal (z-score),Gal4S(b1-4)GlcNAc,-0.113
same,glycan array binding signal (z-score),GalNAc(b1-3)GalNAc,-0.19
same,glycan array binding signal (z-score),GlcA(b1-3)GlcNAc,1
same,glycan array binding signal (z-score),[19],-0.101
same,glycan array binding signal (z-score),[20],0.024
same,glycan array binding signal (z-score),[21],0.006
same,glycan array binding signal (z-score),[22],-0.228
same,glycan array binding signal (z-score),[23],-0.131
same,glycan array binding signal (z-score),[24],0.019
same,glycan array binding signal (z-score),Kdn(a2-3)Gal(b1-4)Glc,-0.136
same,glycan array binding signal (z-score),[25],-0.153
same,glycan array binding signal (z-score),MurNAc(b1-4)GlcNAc,4.16
same,glycan array binding signal (z-score),Neu5Ac(a2-3)Gal,-0.099
same,glycan array binding signal (z-score),[26],-0.075
same,glycan array binding signal (z-score),[27],0.865
same,glycan array binding signal (z-score),[28],-0.114
same,glycan array binding signal (z-score),[29],0.01
same,glycan array binding signal (z-score),[30],-0.139
same,glycan array binding signal (z-score),[31],-0.12
same,glycan array binding signal (z-score),[32],-0.119
same,glycan array binding signal (z-score),[33],-0.152
same,glycan array binding signal (z-score),[34],-0.134
same,glycan array binding signal (z-score),[35],-0.069
same,glycan array binding signal (z-score),[36],-0.014
same,glycan array binding signal (z-score),[37],-0.112
same,glycan array binding signal (z-score),[38],-0.133
same,glycan array binding signal (z-score),[39],-0.129
